Source: the supplement of paper PMC12282887
± gives the standard deviation of the averaged measurements.

How the values were obtained:
Experiment in all cases: promoter activity interaction Z-score (Lux/OD deviation from empty-vector control); higher = stronger promoter induction by the compound
[1] = system: E. coli BW25113 acrABp lux reporter
In short: (§1)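 E. coli BW25113 (wild type or marA, soxS or rob deletion) carrying low-copy luxCDABE promoter reporters grew in 40 µl LB Lennox in 384-well plates at 37°C. Each compound was tested at four 1:2 dilutions in biological duplicates. OD600 and luminescence were read every 30 min for 12 h. Areas were taken over 0–8 h (wild type) or 1–9 h (mutants), and wells below 10% of median growth area were removed. The score is the Z-transformed residual of growth-normalised luminescence fitted against the empty-vector control.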

[2] = system: E. coli BW25113 micFp lux reporter
In short: as §1

[3] = system: E. coli BW25113 ompFp lux reporter
In short: as §1

[4] = system: E. coli BW25113 robp lux reporter
In short: as §1

[5] = system: E. coli BW25113 soxSp lux reporter
In short: as §1

[6] = system: E. coli BW25113 tolCp lux reporter
In short: as §1

[7] = 0.063 µg/ml, genetic background: wild type
[8] = 0.063 µg/ml, genetic background: ΔmarA
[9] = 0.063 µg/ml, genetic background: Δrob
[10] = 0.063 µg/ml, genetic background: ΔsoxS
[11] = 0.13 µg/ml, genetic background: wild type
[12] = 0.13 µg/ml, genetic background: ΔmarA
[13] = 0.13 µg/ml, genetic background: Δrob
[14] = 0.13 µg/ml, genetic background: ΔsoxS
[15] = 0.25 µg/ml, genetic background: wild type
[16] = 0.25 µg/ml, genetic background: ΔmarA
[17] = 0.25 µg/ml, genetic background: Δrob
[18] = 0.25 µg/ml, genetic background: ΔsoxS
[19] = 0.5 µg/ml, genetic background: wild type
[20] = 0.5 µg/ml, genetic background: ΔmarA
[21] = 0.5 µg/ml, genetic background: Δrob
[22] = 0.5 µg/ml, genetic background: ΔsoxS

## CO[C@@]12[C@H](COC(N)=O)C3=C(C(=O)C(C)=C(N)C3=O)N1C[C@@H]1N[C@@H]12 [Mitomycin C]
[1]; [7]
  promoter activity interaction Z-score: 0.203 ± 0.26
[1]; [8]
  promoter activity interaction Z-score: -0.582 ± 1.1
[1]; [9]
  promoter activity interaction Z-score: 0.184 ± 0.69
[1]; [10]
  promoter activity interaction Z-score: 0.15 ± 0.32
[1]; [11]
  promoter activity interaction Z-score: -0.161 ± 0.0059
[1]; [12]
  promoter activity interaction Z-score: 1.65 ± 0.15
[1]; [13]
  promoter activity interaction Z-score: 0.0466 ± 0.51
[1]; [14]
  promoter activity interaction Z-score: 0.106 ± 0.043
[1]; [15]
  promoter activity interaction Z-score: 0.269 ± 0.076
[1]; [16]
  promoter activity interaction Z-score: 0.437 ± 0.76
[1]; [17]
  promoter activity interaction Z-score: -0.105 ± 0.42
[1]; [18]
  promoter activity interaction Z-score: -0.0948 ± 0.4
[1]; [19]
  promoter activity interaction Z-score: 0.332 ± 0.099
[1]; [20]
  promoter activity interaction Z-score: 1.08 ± 0.83
[1]; [21]
  promoter activity interaction Z-score: -0.0462 ± 0.55
[1]; [22]
  promoter activity interaction Z-score: 0.117 ± 0.79
[2]; [7]
  promoter activity interaction Z-score: 0.161 ± 0.24
[2]; [8]
  promoter activity interaction Z-score: 0.0738 ± 0.13
[2]; [9]
  promoter activity interaction Z-score: -0.0403 ± 0.002
[2]; [10]
  promoter activity interaction Z-score: 0.173 ± 0.094
[2]; [11]
  promoter activity interaction Z-score: -0.0611 ± 0.13
[2]; [12]
  promoter activity interaction Z-score: 0.273 ± 0.08
[2]; [13]
  promoter activity interaction Z-score: 0.135 ± 0.19
[2]; [14]
  promoter activity interaction Z-score: 0.423 ± 0.057
[2]; [15]
  promoter activity interaction Z-score: 0.189 ± 0.054
[2]; [16]
  promoter activity interaction Z-score: 0.0506 ± 0.14
[2]; [17]
  promoter activity interaction Z-score: -0.0293 ± 0.023
[2]; [18]
  promoter activity interaction Z-score: -0.0557 ± 0.14
[2]; [19]
  promoter activity interaction Z-score: -0.299 ± 0.0083
[2]; [20]
  promoter activity interaction Z-score: -0.029 ± 0.23
[2]; [21]
  promoter activity interaction Z-score: 0.266 ± 0.055
[2]; [22]
  promoter activity interaction Z-score: 0.362 ± 0.13
[3]; [7]
  promoter activity interaction Z-score: 0.468 ± 0.27
[3]; [8]
  promoter activity interaction Z-score: -0.243 ± 0.38
[3]; [9]
  promoter activity interaction Z-score: 0.492 ± 0.67
[3]; [10]
  promoter activity interaction Z-score: 0.619 ± 0.42
[3]; [11]
  promoter activity interaction Z-score: 0.0398 ± 0.41
[3]; [12]
  promoter activity interaction Z-score: 1.58 ± 1
[3]; [13]
  promoter activity interaction Z-score: 0.963 ± 0.14
[3]; [14]
  promoter activity interaction Z-score: 0.857 ± 0.077
[3]; [15]
  promoter activity interaction Z-score: 0.439 ± 0.22
[3]; [16]
  promoter activity interaction Z-score: -0.0015 ± 0.17
[3]; [17]
  promoter activity interaction Z-score: 1 ± 0.15
[3]; [18]
  promoter activity interaction Z-score: -0.0721 ± 0.25
[3]; [19]
  promoter activity interaction Z-score: 0.63 ± 0.16
[3]; [20]
  promoter activity interaction Z-score: 1.34 ± 1.3
[3]; [21]
  promoter activity interaction Z-score: 1.2 ± 0.71
[3]; [22]
  promoter activity interaction Z-score: 0.778 ± 0.46
[4]; [7]
  promoter activity interaction Z-score: 0.242 ± 0.52
[4]; [8]
  promoter activity interaction Z-score: -0.678 ± 0.028
[4]; [9]
  promoter activity interaction Z-score: 0.808 ± 0.56
[4]; [10]
  promoter activity interaction Z-score: -0.138 ± 0.57
[4]; [11]
  promoter activity interaction Z-score: 0.512 ± 0.4
[4]; [12]
  promoter activity interaction Z-score: 2.91 ± 0.44
[4]; [13]
  promoter activity interaction Z-score: 0.0783 ± 0.46
[4]; [14]
  promoter activity interaction Z-score: 0.758 ± 1.5
[4]; [15]
  promoter activity interaction Z-score: 1.16 ± 0.6
[4]; [16]
  promoter activity interaction Z-score: 0.136 ± 0.099
[4]; [17]
  promoter activity interaction Z-score: 0.453 ± 0.084
[4]; [18]
  promoter activity interaction Z-score: -0.883 ± 0.36
[4]; [19]
  promoter activity interaction Z-score: 1.05 ± 0.1
[4]; [20]
  promoter activity interaction Z-score: 0.91 ± 0.79
[4]; [21]
  promoter activity interaction Z-score: 0.226 ± 0.38
[4]; [22]
  promoter activity interaction Z-score: -0.0862 ± 0.5
[5]; [7]
  promoter activity interaction Z-score: 0.078 ± 0.11
[5]; [8]
  promoter activity interaction Z-score: -0.129 ± 0.16
[5]; [9]
  promoter activity interaction Z-score: -0.043 ± 0.0072
[5]; [10]
  promoter activity interaction Z-score: 0.00107 ± 0.095
[5]; [11]
  promoter activity interaction Z-score: -0.0775 ± 0.16
[5]; [12]
  promoter activity interaction Z-score: -0.0258 ± 0.096
[5]; [13]
  promoter activity interaction Z-score: -0.0896 ± 0.043
[5]; [14]
  promoter activity interaction Z-score: -0.0792 ± 0.22
[5]; [15]
  promoter activity interaction Z-score: 0.185 ± 0.009
[5]; [16]
  promoter activity interaction Z-score: -0.158 ± 0.067
[5]; [17]
  promoter activity interaction Z-score: 0.12 ± 0.092
[5]; [18]
  promoter activity interaction Z-score: -0.0761 ± 0.073
[5]; [19]
  promoter activity interaction Z-score: 0.163 ± 0.12
[5]; [20]
  promoter activity interaction Z-score: -0.1 ± 0.14
[5]; [21]
  promoter activity interaction Z-score: -0.0272 ± 0.011
[5]; [22]
  promoter activity interaction Z-score: 0.103 ± 0.21
[6]; [7]
  promoter activity interaction Z-score: 0.274 ± 0.61
[6]; [8]
  promoter activity interaction Z-score: -0.71 ± 0.23
[6]; [9]
  promoter activity interaction Z-score: -0.666 ± 0.03
[6]; [10]
  promoter activity interaction Z-score: 0.252 ± 0.77
[6]; [11]
  promoter activity interaction Z-score: 0.0384 ± 0.54
[6]; [12]
  promoter activity interaction Z-score: 0.367 ± 0.36
[6]; [13]
  promoter activity interaction Z-score: 0.81 ± 0.56
[6]; [14]
  promoter activity interaction Z-score: 0.264 ± 0.25
[6]; [15]
  promoter activity interaction Z-score: 0.00312 ± 0.045
[6]; [16]
  promoter activity interaction Z-score: -0.556 ± 0.81
[6]; [17]
  promoter activity interaction Z-score: 0.121 ± 0.86
[6]; [18]
  promoter activity interaction Z-score: 1.27 ± 0.93
[6]; [19]
  promoter activity interaction Z-score: 0.54 ± 0.56
[6]; [20]
  promoter activity interaction Z-score: -0.295 ± 0.4
[6]; [21]
  promoter activity interaction Z-score: 0.224 ± 0.11
[6]; [22]
  promoter activity interaction Z-score: 1.46 ± 0.25
